Source: PubChem
IL1B secr inh: qHTS for Inhibitors of Inflammasome Signaling: IL-1-beta AlphaLISA Primary Screen | 360,000 compounds, 4.7% hits | AID 743279, 2014 | activity change, % at 57.5 µM | THP-1 LPS/ATP IL-1B secretion, AlphaLISA, 16 h; stronger effect = lower value; in the data active = activity change below about -50%; inconclusive = mostly about -30% to -49%
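THP-1 cells pretreated 1 hr with compounds (up to 57.5 uM final), then stimulated with LPS (250 ng/mL final) plus ATP (1.25 mM final); secreted IL-1B measured by AlphaLISA after 16 hr, decreased signal indicating inhibition.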
HT1080-NT tox: qHTS for induction of synthetic lethality in tumor cells producing 2HG: qHTS for the HT-1080-NT fibrosarcoma cell line; HT-1080-NT fibrosarcoma viability, CellTiter-Glo ATP luminescence, 48 h; Potency, µM (series often up to 46.1 µM), without a hit: at the highest dose activity, negative = less viability, hits mostly cytotoxic; 360,000 compounds, 1.6% hits;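 also: NT is the 2HG producing partner of a matched IDH1 knockdown line; potency is read from the fitted curve at half-maximal effect; 0% = DMSO-treated cells and -100% = media-only wells without cells; nearly all actives have a fitted effect of over 55% in size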
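HT-1080-NT; 750 cells/well; 5% FBS RPMI; 48 h compound, 37 degrees C; CellTiter-Glo luminescence; curve fitting and curve-class assignment.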
DT40 TDP1 CPT: qHTS for Inhibitors of human tyrosyl-DNA phosphodiesterase 1 (TDP1): qHTS in cells in presence of CPT; chicken DT40 Tdp1-/-;hTDP1 cells + 20 nM CPT, ATP luminescence, 48 h; Potency, µM (doses to about 46.2 µM), for the others: at the top dose activity change, negative = growth inhibition, actives largely listed as inhibitors; 420,000 compounds, 12% hits; AID 686979, 2013; also: potency is read from the fitted curve at half-maximal effect; nearly all actives have a fitted effect of over 55% in size
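Chicken DT40 Tdp1-/- cells complemented with human TDP1, 400 cells/well, exposed to compounds plus 20 nM camptothecin for at least 48 h at 37 C; viability read as ATP content by CellTiter-Glo luminescence.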
DT40 TDP1 no CPT: qHTS for Inhibitors of human tyrosyl-DNA phosphodiesterase 1 (TDP1): qHTS in cells in absence of CPT; DT40 Tdp1-/- hTDP1 cells, no CPT, ATP luminescence, 48 h; Potency, µM (highest dose often 46.2 µM), for inactives: at the highest dose activity change, negative = growth inhibition, usual class: inhibitors; 420,000 compounds, 15% hits; AID 686978, 2013; also: potency is read from the fitted curve at half-maximal effect; nearly all actives have a fitted effect of over 55% in size
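Luminescent ATP content (CellTiter-Glo) served as the growth readout. Knockout chicken DT40 cells expressing human TDP1 were exposed to compounds without camptothecin for a minimum 48 hr at 37 °C.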
HT1080 IDH1KD tx: qHTS for induction of synthetic lethality in tumor cells producing 2HG: qHTS for the HT-1080-IDH1KD cell line. HT-1080 IDH1 knockdown viability, ATP luminescence, 48 h. Potency, µM (series often up to 46.1 µM), inactives show at the highest dose activity, negative = toxicity, usual class: cytotoxic. 360,000 compounds, 2% hits. AID 686971, 2013;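 also: potency is read from the fitted curve at half-maximal effect; 0% = DMSO wells and -100% = cell-free medium wells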
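CellTiter-Glo luminescence after 48 h compound exposure at 37 degrees C of IDH1-knockdown HT-1080 cells in 5% FBS RPMI. %Activity scaled between DMSO wells and cell-free media wells, with curves fitted and assigned curve classes.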
An asterisk follows results filed as active; u = inconclusive; x = no result given; ! = a repeat was not active; [ ] = dose if it differs, or a comment. Sampled rows, rich in hits. Any-hit rate of the full collection: about 19%. Unless noted, calls follow the shape of the dose curve; as a rule, active = well fitted curve in the direction sought with a large enough effect; inconclusive = small, poorly fitted or top-dose-only effect, or another doubt; inactive = no such curve, though single readings can be large; an effect the other way counts as inactive or inconclusive. Unless noted, % is scaled to controls: 0 for no effect and ±100 for the full control effect.

SMILES	IL1B secr inh	HT1080-NT tox	DT40 TDP1 CPT	DT40 TDP1 no CPT	HT1080 IDH1KD tx
CCOC(=O)[C@]12CCC=C1N(Cc1ccc(Cl)cc1Cl)C(=O)[C@H](CC(=O)N1CCOCC1)C2	-7	10%	u	21µM*	8%
CC(=O)Nc1cc(NC(C)=O)cc(C(=O)N2CCCC3CCCCC32)c1 (configuration not stated)	7	8%	5%	-19%	8%
CN[C@H](CC(C)C)C(=O)N[C@H]1C(=O)N[C@@H](CC(N)=O)C(=O)N[C@H]2C(=O)N[C@H]3C(=O)N[C@H](C(=O)N[C@@H](C(=O)O)c4cc(O)cc(O)c4-c4cc3ccc4O)[C@H](O)c3ccc(c(Cl)c3)Oc3cc2cc(c3O[C@@H]2O[C@H](CO)[C@@H](O)[C@H](O)[C@H]2O[C@H]2C[C@](C)(N)C(O)[C@H](C)O2)Oc2ccc(cc2Cl)[C@H]1O (some centres not stated)	x	x	-6%	-23%	x
COc1ccc(N(CC(=O)Nc2ccc(OC)c(Cl)c2)S(=O)(=O)c2c(C)noc2C)cc1	1	-17%	21µM*	21µM*	-21%
O=C(c1cnc(N2CCCCC2)c2ccccc12)N1CCN(c2ccc(F)cc2)CC1	x	x	23µM*	16µM*	x
CN(CCNC(=O)c1cc2c(=O)n(C)c3ccccc3c2n1C)Cc1ccccc1	u	-26%	u	u	-1%
Cc1ccc(S(=O)(=O)N(CC(=O)N/N=C/c2cccc(C)c2)c2cccc3cccnc23)cc1	-10	7%	u	21µM*	1%[9.24 µM]
CCOC(=O)c1c(-c2ccc(-c3ccccc3)cc2)csc1NC(=O)CCN1CCOCC1	-50*	u	18µM*	15µM*	u
COc1ccc(C(C(=O)NCc2ccccc2)n2c(=O)c(-c3ccco3)nc3ccccc32)cc1 (configuration not stated)	0	u	u	u	21µM*
C=CCNc1nc(Cl)nc(NC2CCCCC2)n1	4	-28%	7%	5%	-19%
C=CCN1C(=O)/C(=C2/Sc3ccccc3N2CC)SC1=S	32	-1%	-23%	-21%	1%
COCCn1c(=O)c(-c2cccc(C#N)c2)nc2cnc(N3CCN(C)CC3)nc21	x	x	-6%	0%	x
Cc1ccn(-c2ccc(NC(=O)c3cccs3)cc2)n1	-5	u	u	12µM*	u
Cc1cc(=O)oc2cc(OCC(=O)Nc3c(C)n(C)n(-c4ccccc4)c3=O)c(Cl)cc12	-2	10%	-13%	-10%	6%
N#Cc1c(N)n(CCc2ccc(F)cc2)c2nc3ccccc3nc12	-57*	-20%	u	u	-14%
O=S(=O)(NCC1CCCO1)c1ccc(S(=O)(=O)N(Cc2ccc(F)cc2)C2CCCCC2)cc1 (configuration not stated)	-2	2%	u	u	1%
CCCCCCOc1ccc(C(=N)N(CCCC)CCCC)c2ccccc12	x	x	4.2µM*	2.7µM*	x
COc1ccccc1CNc1nc(-c2ccccc2CO)c2sccc2n1	-27	-16%	u	u	-22%
CCc1nc2c(OCC3COc4ccccc4O3)cccn2c1N(C)C(=O)c1cccs1 (configuration not stated)	-14	-13%	u	u	15%
COc1ccc(NC(=O)c2cc3ccccc3cc2OC)cc1	-15	16µM*	29µM*	u	16µM*
CCOc1ccccc1CNC(=O)CCn1cccn1	x	x	-18%	-9%	x
CCOc1cc(-c2nc3c(c(CC)nn3-c3ccccc3)c3cc(OC)c(OC)cc23)ccc1O	x	x	3.3µM*	u	x
CC(C)(C)OC(=O)n1cccc1/C=C1\c2ccccc2C(=O)N1c1ccccc1	-2	0%	21µM*	u	6%
CC[C@H](C)/C=C(C)/C=C/C(=O)Cc1cc(O)c(C)c(O)c1C=O	-10	-7%	u	u	-12%
CC1=N/C(=C\c2ccc3c(c2)OCO3)C(=O)N1c1ccc(C(=O)O)cc1	9	17%	u	u	7%
SMILES	IL1B secr inh	HT1080-NT tox	DT40 TDP1 CPT	DT40 TDP1 no CPT	HT1080 IDH1KD tx
COc1ccc(COc2cc(-c3cccc(OC)c3)nc3ccc(NC(=O)c4ccc(Cl)cc4)cc23)cc1	104	u	u	16µM*	u
O=S(=O)(NCC(c1ccc2c(c1)OCO2)N1CCOCC1)c1ccccc1 (configuration not stated)	0	-5%	-8%	-19%	-5%
NC1=NC[C@H](Cc2ccc(O)cc2)N1CCCCC1CCCCC1	-58*	-24%	4.6µM*	2.6µM*	-28%
COc1cccc(N(CC(=O)NC2CCCCC2)C(=O)c2snc(C(N)=O)c2N)c1	-61*	2%	10%	-26%	-3%
O=C(C1CCN(S(=O)(=O)N2CCC3(CC2)OCCO3)CC1)N1CCN(Cc2ccccc2)CC1	12	8%	-12%	-7%	2%[9.24 µM]
NC(=O)[C@@H]1CCCN1C(=O)CC1(c2cccc(F)c2)CC(=O)N(C2CCCC2)C1=O (some centres not stated)	x	x	1%[9.04 µM]	-6%	x
Cc1cccc(CNC(=O)c2cc(S(=O)(=O)N3CCOCC3)cn2C)c1	-6	12%	-1%	30%	0%
COc1ccc(N2CCN(Cc3nc(N)nc(Nc4ccc(C)c(Cl)c4)n3)CC2)cc1	-28	u	9.2µM*	16µM*	u
CCC(C)(C)NC(=O)C(c1ccc(OC)cc1)N(C(=O)CCC(=O)Nc1cc(C)on1)c1cc(OC)ccc1OC (configuration not stated)	13	-14%	-2%	-29%	-20%
CCc1ccc(NC(=O)Cn2c(=O)oc3cc(S(=O)(=O)N4CCCCCC4)ccc32)cc1	x	x	12µM*	9.2µM*	x
CCNc1ncc2nc(-c3ccc(OC)cc3)c(=O)n(Cc3cccc(OC)c3)c2n1	x	x	-5%	-6%	x
O=C(Oc1ccc(Oc2ccccc2)cc1)N1CCC(O)CC1	-25	-12%	-18%	u	-3%
N#Cc1cc(Cl)c(N2CCOCC2)cc1C#N	-17	-8%	-15%	-29%	0%
